Data reported in the supplement of paper PMC10849652.
The full data set covers some 7,900 targets. This sample favours those with a hit. About 0.6% of all pairs of compound and target were hits.

Key:
Assay in all cases: log2 fold change, soluble protein after heating vs DMSO (PISA); higher = thermal stabilisation; K562 cells, 10 uM, 30 min; active = over 0.2 and 3.5 SD of the protein, either way, in both replicates (recomputed)
[1] = compound: NC(=O)Nc1cc(-c2cccc(F)c2)sc1C(=O)N[C@H]1CCCNC1
Method in brief: (§1)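 Soluble protein was quantified by TMTpro 16plex LC-MS/MS after channel sums were equalised. It was obtained as the supernatant after 21,000xg for 90 min from pooled aliquots of K562 cells (2×10^6 cells/mL, 10 μM compound, 30 min) heated for 3 min across 48°C-58°C and extracted in PBS with 0.5% NP-40 at 4°C. Thermal stability values are relative to control samples and come from duplicates. They are given as log2 fold changes.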

[2] = compound: NC(=O)c1cnc(N[C@@H]2CCCC[C@@H]2N)nc1Nc1cccc(-n2nccn2)c1
Method in brief: as §1

[3] = compound: NC1(c2ccc(-c3nc4ccn5c(=O)[nH]nc5c4cc3-c3ccccc3)cc2)CCC1
Method in brief: as §1

[4] = compound: NCC(=O)Nc1ccc(-n2nc(C(F)(F)F)cc2-c2ccc3c(ccc4ccccc43)c2)cc1
Method in brief: as §1

[5] = compound: Nc1ccccc1NC(=O)c1ccc(CNC(=O)OCc2cccnc2)cc1 [entinostat]
Method in brief: as §1

[6] = compound: O=C(CCCCCCC(=O)Nc1ccccc1)NO [vorinostat]
Method in brief: as §1

[7] = compound: O=C(CCCCCCNC(=O)c1cnc(N(c2ccccc2)c2ccccc2Cl)nc1)NO [citarinostat]
Method in brief: as §1

[8] = compound: O=C(O)c1ccc2c(c1)nc(Nc1cccc(Cl)c1)c1ccncc12 [silmitasertib]
Method in brief: as §1

[9] = compound: O=C1NC(=O)C(c2cnc3ccccn23)=C1c1cn2c3c(cc(F)cc13)CN(C(=O)N1CCCCC1)CC2
Method in brief: as §1

[10] = compound: c1cc(OCCN2CCCCC2)cc(-c2n[nH]c3ccc(-c4nnc[nH]4)cc23)c1
Method in brief: as §1

[11] = compound: c1cn2cc(-c3ccc4cn[nH]c4c3)nc(Nc3ccc(N4CCOCC4)cc3)c2n1 [entospletinib]
Method in brief: as §1

Measured: log2 fold change

RAD50 isoform 2 (UniProt Q92878)
Chain of UniProt Q92878 (Q92878 whole entry, looked up): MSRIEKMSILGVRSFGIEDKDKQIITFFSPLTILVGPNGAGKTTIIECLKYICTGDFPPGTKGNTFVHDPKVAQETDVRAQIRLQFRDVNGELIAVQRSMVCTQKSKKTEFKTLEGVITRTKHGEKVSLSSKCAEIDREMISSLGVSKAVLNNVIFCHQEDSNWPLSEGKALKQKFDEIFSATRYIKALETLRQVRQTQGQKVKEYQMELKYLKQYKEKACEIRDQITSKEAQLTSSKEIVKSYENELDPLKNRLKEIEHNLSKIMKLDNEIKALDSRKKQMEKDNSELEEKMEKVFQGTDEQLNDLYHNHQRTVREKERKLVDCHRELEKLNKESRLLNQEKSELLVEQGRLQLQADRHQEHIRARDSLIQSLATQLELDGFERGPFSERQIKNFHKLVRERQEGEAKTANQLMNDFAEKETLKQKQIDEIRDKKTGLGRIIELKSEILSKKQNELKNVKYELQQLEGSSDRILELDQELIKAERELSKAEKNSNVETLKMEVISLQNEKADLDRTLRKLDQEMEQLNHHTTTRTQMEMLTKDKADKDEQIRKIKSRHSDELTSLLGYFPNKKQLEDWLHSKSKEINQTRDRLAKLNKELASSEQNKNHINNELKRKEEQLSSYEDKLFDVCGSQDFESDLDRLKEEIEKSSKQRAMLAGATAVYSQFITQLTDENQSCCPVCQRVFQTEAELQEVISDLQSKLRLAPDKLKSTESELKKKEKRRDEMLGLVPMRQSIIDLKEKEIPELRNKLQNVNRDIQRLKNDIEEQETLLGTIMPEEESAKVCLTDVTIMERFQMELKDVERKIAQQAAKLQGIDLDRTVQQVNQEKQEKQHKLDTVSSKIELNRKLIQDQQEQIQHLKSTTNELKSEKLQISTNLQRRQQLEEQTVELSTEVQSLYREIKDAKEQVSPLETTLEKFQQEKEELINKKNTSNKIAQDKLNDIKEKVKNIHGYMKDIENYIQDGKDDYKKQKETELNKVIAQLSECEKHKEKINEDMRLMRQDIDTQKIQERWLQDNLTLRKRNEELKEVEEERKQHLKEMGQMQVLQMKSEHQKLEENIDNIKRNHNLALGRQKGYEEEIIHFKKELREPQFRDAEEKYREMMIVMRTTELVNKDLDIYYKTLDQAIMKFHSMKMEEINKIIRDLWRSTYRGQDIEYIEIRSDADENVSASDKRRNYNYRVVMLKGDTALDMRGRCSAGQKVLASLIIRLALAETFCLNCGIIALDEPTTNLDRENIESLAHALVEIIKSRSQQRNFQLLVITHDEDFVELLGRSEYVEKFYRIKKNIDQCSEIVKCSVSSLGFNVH
inactive: [1] -0.011 | [2] -0.042 | [3] -0.057 | [4] -0.064 | [5] 0.038 | [6] -0.014 | [7] 0.047 | [8] -0.008 | [9] -0.034 | [10] 0.009 | [11] -0.02

SLC1A5 (UniProt Q15758)
Chain of UniProt Q15758 (Q15758 whole entry, looked up): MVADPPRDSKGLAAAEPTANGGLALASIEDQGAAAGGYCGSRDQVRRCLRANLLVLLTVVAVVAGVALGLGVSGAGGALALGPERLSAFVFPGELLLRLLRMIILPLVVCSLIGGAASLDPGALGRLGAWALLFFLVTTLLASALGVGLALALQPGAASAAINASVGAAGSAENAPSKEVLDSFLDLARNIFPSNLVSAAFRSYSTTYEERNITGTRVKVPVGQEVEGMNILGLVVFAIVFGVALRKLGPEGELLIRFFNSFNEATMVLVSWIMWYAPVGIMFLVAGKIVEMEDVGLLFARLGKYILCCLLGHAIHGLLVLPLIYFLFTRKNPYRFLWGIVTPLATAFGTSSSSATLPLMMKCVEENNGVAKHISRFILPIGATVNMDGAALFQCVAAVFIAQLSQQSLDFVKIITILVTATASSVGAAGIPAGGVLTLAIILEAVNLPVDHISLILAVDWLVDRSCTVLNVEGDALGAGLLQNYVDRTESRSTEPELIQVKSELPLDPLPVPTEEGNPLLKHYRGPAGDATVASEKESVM
inactive: [1] -0.057 | [2] 0.117 | [3] 0.155 | [4] 0.03 | [5] -0.041 | [6] -0.039 | [7] -0.003 | [8] -0.016 | [9] -0.001 | [10] -0.03 | [11] -0.032

RPL31 (UniProt P62899)
inactive: [1] 0.042 | [2] 0.099 | [3] 0.26 | [4] 0.075 | [5] -0.079 | [6] -0.012 | [7] -0.09 | [8] 0.048 | [9] 0.104 | [10] -0.12 | [11] 0.098

RPS6KA2 isoform 2 (UniProt Q15349)
Chain of UniProt Q15349 (Q15349 whole entry, looked up): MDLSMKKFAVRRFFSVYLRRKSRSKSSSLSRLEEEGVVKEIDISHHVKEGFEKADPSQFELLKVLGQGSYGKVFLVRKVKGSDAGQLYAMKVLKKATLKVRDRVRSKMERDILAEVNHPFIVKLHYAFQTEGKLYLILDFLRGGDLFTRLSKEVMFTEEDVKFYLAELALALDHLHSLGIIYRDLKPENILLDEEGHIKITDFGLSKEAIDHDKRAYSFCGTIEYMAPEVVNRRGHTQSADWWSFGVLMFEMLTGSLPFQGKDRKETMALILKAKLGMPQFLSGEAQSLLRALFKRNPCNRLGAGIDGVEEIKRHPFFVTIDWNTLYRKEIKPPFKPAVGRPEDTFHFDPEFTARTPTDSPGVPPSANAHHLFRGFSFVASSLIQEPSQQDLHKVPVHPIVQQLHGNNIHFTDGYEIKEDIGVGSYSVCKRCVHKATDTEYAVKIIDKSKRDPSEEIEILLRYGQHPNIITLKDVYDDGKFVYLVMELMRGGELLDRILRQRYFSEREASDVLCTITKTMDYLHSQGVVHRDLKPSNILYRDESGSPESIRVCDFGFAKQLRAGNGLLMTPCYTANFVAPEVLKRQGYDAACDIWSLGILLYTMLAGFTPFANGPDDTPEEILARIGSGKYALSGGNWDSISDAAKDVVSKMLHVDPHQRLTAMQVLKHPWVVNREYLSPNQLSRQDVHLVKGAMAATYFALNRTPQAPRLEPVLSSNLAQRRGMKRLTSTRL
inactive: [1] -0.129 | [2] -0.256 | [3] -0.269 | [4] -0.035 | [5] 0.067 | [6] 0.122 | [7] 0.106 | [8] -0.044 | [9] -0.056 | [10] -0.295 | [11] 0.013

SF3B5 (UniProt Q9BWJ5)
inactive: [1] 0.081 | [2] 0.043 | [3] -0.034 | [4] 0.038 | [5] 0.116 | [6] -0.004 | [7] -0.016 | [8] 0.016 | [9] -0.127 | [10] 0 | [11] 0.021

RPA3 (UniProt P35244)
active: [4] 0.371
inactive: [1] 0.044 | [2] 0.086 | [3] -0.021 | [5] 0.102 | [6] -0.005 | [7] 0.1 | [8] -0.007 | [9] -0.164 | [10] -0.071 | [11] -0.02

SETD3 (UniProt Q86TU7)
inactive: [1] -0.007 | [2] -0.019 | [3] -0.045 | [4] -0.002 | [5] -0.02 | [6] -0.035 | [7] -0.015 | [8] 0.007 | [9] -0.022 | [10] 0.031 | [11] 0.001

RPS3 (UniProt P23396)
inactive: [1] -0.006 | [2] 0.05 | [3] 0.117 | [4] 0.033 | [5] -0.055 | [6] 0.015 | [7] -0.035 | [8] -0.008 | [9] 0.029 | [10] -0.145 | [11] 0.063

RPS21 (UniProt P63220)
inactive: [1] 0.022 | [2] 0.018 | [3] 0.114 | [4] -0.012 | [5] -0.061 | [6] -0.059 | [7] 0.002 | [8] 0.008 | [9] 0.045 | [10] -0.015 | [11] -0.016

RSRC1 (UniProt Q96IZ7)
Chain of UniProt Q96IZ7 (Q96IZ7 whole entry, looked up): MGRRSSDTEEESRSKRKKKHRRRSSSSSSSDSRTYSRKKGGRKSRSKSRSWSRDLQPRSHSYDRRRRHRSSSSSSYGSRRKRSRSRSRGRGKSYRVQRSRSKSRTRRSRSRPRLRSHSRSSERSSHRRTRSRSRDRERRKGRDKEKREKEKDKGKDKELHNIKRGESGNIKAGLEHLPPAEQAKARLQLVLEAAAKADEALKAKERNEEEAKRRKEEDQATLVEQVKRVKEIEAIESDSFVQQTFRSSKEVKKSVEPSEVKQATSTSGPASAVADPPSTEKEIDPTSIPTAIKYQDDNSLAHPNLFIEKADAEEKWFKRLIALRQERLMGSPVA
active: [8] -0.275
inactive: [1] -0.019 | [2] 0.162 | [3] -0.005 | [4] -0.013 | [5] -0.04 | [6] 0.022 | [7] 0.049 | [9] -0.029 | [10] -0.123 | [11] 0.076

SH2D1B (UniProt O14796)
active: [1] -1.1
inactive: [2] 0.04 | [3] -0.135 | [4] -0.024 | [5] 0.055 | [6] 0.101 | [7] 0.413 | [8] -0.111 | [9] -0.018 | [10] -0.062 | [11] -0.372

RALY (UniProt Q9UKM9)
inactive: [1] -0.039 | [2] 0.071 | [3] 0.353 | [4] 0.026 | [5] -0.02 | [6] -0.105 | [7] -0.064 | [8] 0.128 | [9] 0.072 | [10] -0.106 | [11] -0.001

RAD51 (UniProt Q06609)
inactive: [1] 0.051 | [2] -0.019 | [3] -0.057 | [4] 0.031 | [5] 0.001 | [6] 0.047 | [7] 0.018 | [8] -0.003 | [9] -0.014 | [10] -0.012 | [11] -0.127

RPS20 isoform 2 (UniProt P60866)
inactive: [1] -0.012 | [2] 0.056 | [3] 0.151 | [4] 0.037 | [5] -0.029 | [6] 0.012 | [7] -0.091 | [8] -0.006 | [9] 0.072 | [10] -0.1 | [11] 0.064

RNASEH2A (UniProt O75792)
Chain of UniProt O75792 (O75792 whole entry, looked up): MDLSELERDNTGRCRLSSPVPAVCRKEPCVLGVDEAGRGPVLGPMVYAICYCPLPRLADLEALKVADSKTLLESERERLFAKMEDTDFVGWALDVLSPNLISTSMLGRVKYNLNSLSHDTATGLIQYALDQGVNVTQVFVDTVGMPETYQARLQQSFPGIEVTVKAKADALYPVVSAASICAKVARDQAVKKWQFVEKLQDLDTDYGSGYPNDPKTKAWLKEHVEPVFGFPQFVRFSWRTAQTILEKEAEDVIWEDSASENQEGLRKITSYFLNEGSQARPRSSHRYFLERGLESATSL
inactive: [1] -0.017 | [2] -0.06 | [3] -0.181 | [4] -0.109 | [5] 0.037 | [6] -0.145 | [7] 0.015 | [8] 0.014 | [9] -0.208 | [10] -0.015 | [11] 0.011

SERINC3 (UniProt Q13530)
Chain of UniProt Q13530 (Q13530 whole entry, looked up): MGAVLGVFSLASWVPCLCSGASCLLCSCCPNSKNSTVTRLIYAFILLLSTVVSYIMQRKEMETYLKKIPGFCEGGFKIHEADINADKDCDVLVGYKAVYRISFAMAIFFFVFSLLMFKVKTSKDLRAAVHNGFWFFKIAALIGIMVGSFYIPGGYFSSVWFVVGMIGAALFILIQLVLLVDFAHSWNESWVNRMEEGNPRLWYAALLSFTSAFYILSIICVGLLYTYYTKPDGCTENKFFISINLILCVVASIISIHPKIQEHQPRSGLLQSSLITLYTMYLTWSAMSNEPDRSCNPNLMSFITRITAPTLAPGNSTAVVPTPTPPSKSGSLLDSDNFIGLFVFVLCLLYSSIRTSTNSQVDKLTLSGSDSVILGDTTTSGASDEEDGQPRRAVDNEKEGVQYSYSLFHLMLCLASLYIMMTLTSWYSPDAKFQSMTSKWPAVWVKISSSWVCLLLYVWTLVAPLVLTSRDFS
inactive: [1] -0.111 | [2] -0.027 | [3] -0.195 | [4] -0.267 | [5] -0.07 | [6] -0.044 | [7] -0.093 | [8] 0.054 | [9] 0.018 | [10] -0.031 | [11] 0.01

RSF1 (UniProt Q96T23)
inactive: [1] -0.17 | [2] -0.078 | [3] -0.246 | [4] -0.198 | [5] 0.073 | [6] 0.028 | [7] -0.087 | [8] 0.04 | [9] -0.182 | [10] 0.081 | [11] 0.052

RIOK3 (UniProt O14730)
inactive: [1] 0.047 | [2] -0.005 | [3] -0.061 | [4] 0.015 | [5] -0.005 | [6] 0.043 | [7] 0.036 | [8] -0.011 | [9] 0.057 | [10] -0.046 | [11] -0.001

SCAMP2 (UniProt O15127)
inactive: [1] -0.007 | [2] 0.168 | [3] 0.001 | [4] 0.029 | [5] -0.001 | [6] -0.027 | [7] 0.189 | [8] -0.002 | [9] 0.109 | [10] -0.065 | [11] -0.078

RAD50, A0A494C0Y7
inactive: [1] -0.032 | [2] -0.159 | [3] -0.28 | [4] -0.175 | [5] -0.103 | [6] -0.086 | [7] 0.095 | [8] 0.103 | [10] -0.279 | [11] -0.108

RHOA (UniProt P61586)
Chain of UniProt P61586 (P61586 whole entry, looked up): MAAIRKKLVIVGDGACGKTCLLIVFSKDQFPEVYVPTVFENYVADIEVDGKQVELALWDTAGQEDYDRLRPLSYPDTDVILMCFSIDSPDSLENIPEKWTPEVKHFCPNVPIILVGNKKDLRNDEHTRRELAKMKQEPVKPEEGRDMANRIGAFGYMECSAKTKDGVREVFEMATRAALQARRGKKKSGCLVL
inactive: [1] -0.01 | [2] 0.036 | [3] 0.204 | [4] 0.123 | [5] -0.019 | [6] -0.16 | [7] -0.047 | [8] -0.136 | [9] -0.057 | [10] 0.104 | [11] 0.054

RCN3 (UniProt Q96D15)
inactive: [1] -0.042 | [2] -0.027 | [3] 0.105 | [4] -0.013 | [5] -0.027 | [6] -0.122 | [7] -0.063 | [8] -0.002 | [9] -0.039 | [10] 0.12 | [11] -0.156

RPS13 (UniProt P62277)
inactive: [1] 0.058 | [2] 0.093 | [3] 0.246 | [4] 0.115 | [5] -0.062 | [6] 0.019 | [7] -0.121 | [8] -0.022 | [9] 0.091 | [10] -0.182 | [11] 0.148

RMC1 (UniProt Q96DM3)
Chain of UniProt Q96DM3 (Q96DM3 whole entry, looked up): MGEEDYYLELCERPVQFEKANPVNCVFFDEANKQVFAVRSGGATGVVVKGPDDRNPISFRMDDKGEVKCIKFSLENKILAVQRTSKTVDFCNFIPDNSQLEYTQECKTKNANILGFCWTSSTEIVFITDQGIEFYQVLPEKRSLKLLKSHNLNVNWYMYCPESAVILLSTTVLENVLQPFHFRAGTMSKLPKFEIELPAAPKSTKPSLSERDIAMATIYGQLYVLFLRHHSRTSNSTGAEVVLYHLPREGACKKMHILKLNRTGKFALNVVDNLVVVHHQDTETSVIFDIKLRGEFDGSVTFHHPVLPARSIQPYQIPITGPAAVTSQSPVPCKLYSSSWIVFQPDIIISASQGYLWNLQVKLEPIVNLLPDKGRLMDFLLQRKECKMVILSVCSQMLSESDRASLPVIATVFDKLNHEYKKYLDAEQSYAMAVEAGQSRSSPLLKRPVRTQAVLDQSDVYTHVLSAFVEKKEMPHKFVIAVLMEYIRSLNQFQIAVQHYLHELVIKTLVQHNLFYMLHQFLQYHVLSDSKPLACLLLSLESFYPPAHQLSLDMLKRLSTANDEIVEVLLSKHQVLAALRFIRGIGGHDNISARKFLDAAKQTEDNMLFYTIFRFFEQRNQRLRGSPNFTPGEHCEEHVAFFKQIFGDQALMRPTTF
inactive: [1] -0.026 | [2] -0.141 | [4] -0.039 | [5] 0.048 | [6] 0.017 | [7] 0.04 | [8] 0.025 | [9] -0.036 | [10] -0.045 | [11] -0.03
active: [3] -0.384

RBM39 (UniProt Q14498)
inactive: [1] -0.141 | [2] -0.079 | [3] 0.023 | [4] -0.152 | [5] 0.02 | [6] 0.062 | [7] 0.105 | [8] -0.083 | [9] 0.049 | [10] -0.144 | [11] -0.125

RUNX1 isoform 8 (UniProt Q01196)
inactive: [1] -0.027 | [2] 0.03 | [3] -0.092 | [4] 0.187 | [5] -0.16 | [6] 0.321 | [7] -0.249 | [8] 0.119 | [9] 0.082 | [10] 0.051 | [11] 0.116

SAAL1 (UniProt Q96ER3)
Chain of UniProt Q96ER3 (Q96ER3 whole entry, looked up): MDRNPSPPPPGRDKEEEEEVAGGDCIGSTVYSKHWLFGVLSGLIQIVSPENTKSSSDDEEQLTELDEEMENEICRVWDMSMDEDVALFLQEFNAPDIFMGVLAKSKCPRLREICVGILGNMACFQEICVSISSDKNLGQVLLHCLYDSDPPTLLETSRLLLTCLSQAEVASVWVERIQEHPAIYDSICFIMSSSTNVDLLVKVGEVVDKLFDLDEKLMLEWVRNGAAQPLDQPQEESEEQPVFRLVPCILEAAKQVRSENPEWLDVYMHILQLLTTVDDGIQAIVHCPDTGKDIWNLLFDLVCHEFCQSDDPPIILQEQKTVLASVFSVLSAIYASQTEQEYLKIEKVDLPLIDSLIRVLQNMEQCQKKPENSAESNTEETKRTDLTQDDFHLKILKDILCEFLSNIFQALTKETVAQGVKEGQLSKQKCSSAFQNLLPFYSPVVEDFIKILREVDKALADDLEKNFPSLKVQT
inactive: [1] -0.091 | [2] 0.031 | [3] -0.207 | [4] -0.058 | [5] 0.04 | [6] 0.006 | [7] 0.011 | [8] 0.119 | [9] -0.04 | [10] -0.013 | [11] 0.093
